Results: PubChem BioAssay AID1159580 (chemical genetic matrix, 2015)
Values joined by “and” are separate entries in the source; they are usually repeats but may differ in a detail not shown here. Equal entries are not always repeated. In all, about 5,500 compounds went through this assay and about 2,000 (36%) were called active. Inconclusive results (about 18%) are left out. Rule as the data show it: active = normalized growth mostly below about 0.91 (no sharp cut-off); inconclusive = no clear call, values can overlap the other calls; inactive = mostly above about 0.92. The list shows a part of the results.

Experiment: chemical genetic growth profiling, strain panel (AID 1159580);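 also: tested at 20 µM; growth read once vehicle control cultures reached saturation at 30 °C; 1 = growth at the plate median or of vehicle wells; lower values mean less growth of the strain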
Details: S. cerevisiae deletion strains, growth OD

Measured: normalized growth

OC[C@@H]1CCCN2CCCC[C@H]12
inactive: locus YAL013W, strain DEP1, stronger effect = lower value 0.983 | locus YAL021C, strain ccr4, stronger effect = lower value 1.05 | locus YAL026C, strain drs2, stronger effect = lower value 1.04 | locus YAL030W, strain snc1, stronger effect = lower value 1.03 | locus YBL061C, strain skt5, stronger effect = lower value 1.03 | locus YBR009C, strain hhf1, stronger effect = lower value 1.01 | locus YBR021W, strain FUR4, stronger effect = lower value 0.998 | locus YBR023C, strain chs3, stronger effect = lower value 1.05 | locus YBR171W, strain sec66, stronger effect = lower value 1.05 | locus YBR229C, strain ROT2, stronger effect = lower value 0.998 | locus YBR231C, strain swc5, stronger effect = lower value 1.03 | locus YBR279W, strain paf1, stronger effect = lower value 1.03 | locus YCL011C, strain gbp2, stronger effect = lower value 1.03 | locus YCL016C, strain dcc1, stronger effect = lower value 1.03 | locus YCL029C, strain bik1, stronger effect = lower value 1.02 | locus YCL061C, strain MRC1, stronger effect = lower value 1.02 | locus YCL069W, strain vba3, stronger effect = lower value 1.04 | locus YCR088W, strain abp1, stronger effect = lower value 1.04 | locus YDL005C, strain med2, stronger effect = lower value 1.03 | locus YDL035C, strain GPR1, stronger effect = lower value 1.01 | locus YDL040C, strain nat1, stronger effect = lower value 1.02 | locus YDL074C, strain BRE1, stronger effect = lower value 1.01 | locus YDL101C, strain DUN1, stronger effect = lower value 1.01 | locus YDL134C, strain PPH21, stronger effect = lower value 0.989 | locus YDL185W, strain tfp1, stronger effect = lower value 1.02 | locus YDL192W, strain arf1, stronger effect = lower value 1.01 | locus YDR001C, strain nth1, stronger effect = lower value 1.02 | locus YDR069C, strain doa4, stronger effect = lower value 1.01 | locus YDR101C, strain arx1, stronger effect = lower value 1.02 | locus YDR137W, strain rgp1, stronger effect = lower value 1.05 | locus YDR159W, strain sac3, stronger effect = lower value 0.961 | locus YDR162C, strain NBP2, stronger effect = lower value 1.01 | locus YDR195W, strain ref2 1.02 | locus YDR297W, strain sur2, stronger effect = lower value 1.01 | locus YDR318W, strain mcm21, stronger effect = lower value 1.01 | locus YDR334W, strain swr1, stronger effect = lower value 1.02 | locus YDR335W, strain msn5, stronger effect = lower value 1.04 | locus YDR388W, stronger effect = lower value 1.01 | locus YDR392W, strain spt3, stronger effect = lower value 0.945 | locus YDR502C, strain sam2, stronger effect = lower value 1.01 | locus YEL003W, strain gim4, stronger effect = lower value 1.04 | locus YEL037C, strain rad23, stronger effect = lower value 1.03 | locus YEL061C, strain CIN8 (second series), stronger effect = lower value 1.02 | locus YEL061C, strain CIN8, stronger effect = lower value 1 | locus YER015W, strain faa2, stronger effect = lower value 1.03 | locus YER016W, strain bim1, stronger effect = lower value 1.02 | locus YER110C, stronger effect = lower value 1.02 | locus YER111C, strain swi4, stronger effect = lower value 1.03 | locus YER155C, strain BEM2 (second series), stronger effect = lower value 1 | locus YER155C, strain BEM2, stronger effect = lower value 0.996 | locus YER167W, strain BCK2, stronger effect = lower value 1 | locus YFR010W, strain ubp6, stronger effect = lower value 1.01 | locus YGL078C, strain dbp3, stronger effect = lower value 1 | locus YGL086W, strain mad1, stronger effect = lower value 1.01 | locus YGL167C, strain pmr1, stronger effect = lower value 1.02 | locus YGL173C, strain kem1, stronger effect = lower value 1.02 | locus YGL227W, strain vid30, stronger effect = lower value 1.03 | locus YGL240W, strain doc1, stronger effect = lower value 1.01 | locus YGL248W, strain PDE1, stronger effect = lower value 0.993 | locus YGL253W, strain hxk2, stronger effect = lower value 1.05 | locus YGR078C, strain PAC10, stronger effect = lower value 1 | locus YGR135W, strain pre9, stronger effect = lower value 0.993 | locus YGR252W, strain gcn5, stronger effect = lower value 0.957 | locus YHR013C, strain ard1, stronger effect = lower value 1.03 | locus YHR027C, strain rpn1, stronger effect = lower value 1.01 | locus YHR030C, strain SLT2, stronger effect = lower value 0.998 and 1.01 | locus YHR079C, strain IRE1 (second series), stronger effect = lower value 1.01 | locus YHR079C, strain IRE1, stronger effect = lower value 1.02 | locus YHR094C, strain hxt1, stronger effect = lower value 1.01 | locus YHR129C, strain ARP1, stronger effect = lower value 1.01 | locus YHR142W, strain chs7, stronger effect = lower value 1.04 | locus YHR200W, strain rpn10, stronger effect = lower value 1.02 | locus YIL066C, strain RNR3, stronger effect = lower value 1.01 | locus YIL073C, strain SPO22, stronger effect = lower value 1.05 | locus YIL125W, strain kgd1, stronger effect = lower value 1.01 | locus YIR030C, strain dcg1, stronger effect = lower value 1.01 | locus YJL092W, strain hpr5, stronger effect = lower value 1.03 | locus YJL095W, strain BCK1 (second series), stronger effect = lower value 1.02 | locus YJL095W, strain BCK1, stronger effect = lower value 1.03 and 1 | locus YJL115W, strain asf1, stronger effect = lower value 1.03 | locus YJL129C, strain trk1, stronger effect = lower value 1.06 | locus YJL134W, strain LCB3, stronger effect = lower value 0.978 | locus YJL154C, strain vps35, stronger effect = lower value 1.02 | locus YJL164C, strain tpk1, stronger effect = lower value 1.02 | locus YJL166W, strain qcr8, stronger effect = lower value 1.02 | locus YJL168C, strain set2, stronger effect = lower value 1 | locus YJL187C, strain SWE1 (second series), stronger effect = lower value 1.02 | locus YJL187C, strain SWE1, stronger effect = lower value 1.04 | locus YJR043C, strain POL32, stronger effect = lower value 0.992
